Among the test systems are NCI-H23 lung; NCI-H226 lung; NCI-H322M lung; HOP-62 NSCLC; NCI-H460 lung; HOP-92 NSCLC; A549/ATCC NSCLC; 786-0 renal; COLO 205 colon; DU-145 prostate; K-562 leukemia; MALME-3M melanoma; MDA-MB-231 breast; RXF 393 renal; SF-268 CNS; SF-295 CNS; UACC-257 melanoma; M14 melanoma; SF-539 CNS.
Holding throughout (assay): NCI-60 one-dose screen, 48 h (100 = growth as untreated, 0 = no growth, -100 = all killed)
Common to all, as to conditions: 10 µM unless noted

The structures appear in SMILES notation. This is part of a sample that, as a whole, favours compounds with a hit. Of some 83,000 tested, about 20% had one in any assay.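 Testing used 96-well plates and a 48-hour single-concentration exposure. Example: -40 means 40% of the starting cells died.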 Values without a mark were called inactive. Calls of active or inactive are those of the source. How the source made its calls: active means growth percent below 10; inactive means the rest.

For eight compounds, growth results are on record in PubChem BioAssay (NCI).

`CCCCCc1c(C)[nH]c(/C=C2\N=C(c3ccc[nH]3)C=C2Oc2ccccc2)c1C`: the growth in the assay on NCI-H23 lung was -80.2% [100 µM] (active); with NCI-H226 lung, -38.2% [100 µM] (active); with NCI-H322M lung, -49.8% [100 µM] (active); in the assay on HOP-62 NSCLC, -46.4% [100 µM] (active); with NCI-H460 lung it was -38.6% [100 µM] (active); in the assay on HOP-92 NSCLC, -41.3% [100 µM] (active). The growth in the assay on A549/ATCC NSCLC was -81.6% [100 µM] (active); in the assay on 786-0 renal, -76.3% [100 µM] (active); in the assay with COLO 205 colon it was -53.9% [100 µM] (active); with DU-145 prostate, -68.1% [100 µM] (active); in the assay with K-562 leukemia, -43.8% [100 µM] (active); in the assay with MALME-3M melanoma, -44.7% [100 µM] (active). The growth with MDA-MB-231 breast is -94.1% [100 µM] (active); in the assay on RXF 393 renal, -57.2% [100 µM] (active); in the assay on SF-268 CNS it was -60.8% [100 µM] (active); with SF-295 CNS, -57.7% [100 µM] (active); in the assay on UACC-257 melanoma it was -66.9% [100 µM] (active); in the assay on M14 melanoma, -96.7% [100 µM] (active).
Take `CC(C)OP(=O)(OC(C)C)c1ncc(-c2ccc(C(F)(F)F)cc2)c(NC2CCCCCC2)n1`: the growth with NCI-H23 lung is -47.6% [33.3 µM] (active); in the assay on NCI-H226 lung, -50.3% [33.3 µM] (active); in the assay on NCI-H322M lung it was -70% [33.3 µM] (active); in the assay with HOP-62 NSCLC it was -27.1% [33.3 µM] (active); with NCI-H460 lung, -64.5% [33.3 µM] (active); with HOP-92 NSCLC it was -93.7% [33.3 µM] (active). Moreover, the growth with A549/ATCC NSCLC was -33.6% [33.3 µM] (active); in the assay with 786-0 renal, -67.6% [33.3 µM] (active); in the assay on COLO 205 colon, -78% [33.3 µM] (active); in the assay on DU-145 prostate it was -81.2% [33.3 µM] (active); in the assay with K-562 leukemia, -22.1% [33.3 µM] (active); in the assay on MALME-3M melanoma, -85% [33.3 µM] (active). In addition, the growth is -8.63% [33.3 µM] (active) in the assay with MDA-MB-231 breast; -85.7% [33.3 µM] (active) in the assay on RXF 393 renal; -90.6% [33.3 µM] (active) in the assay on SF-268 CNS; -85.6% [33.3 µM] (active) in the assay with SF-295 CNS; -41.1% [33.3 µM] (active) with UACC-257 melanoma; -90.2% [33.3 µM] (active) in the assay on M14 melanoma.
Take `CCOC(=O)C(C(=O)OCC)C1CCCCC1`: the growth with NCI-H23 lung is 106%; in the assay on NCI-H226 lung it was 98.7%; in the assay on NCI-H322M lung, 94%; in the assay with HOP-62 NSCLC, 107%; with NCI-H460 lung, 106%; in the assay on HOP-92 NSCLC, 82.4%. For the same compound, the growth with A549/ATCC NSCLC was 96.8%; in the assay with 786-0 renal it was 96.4%; in the assay with COLO 205 colon it was 112%; with DU-145 prostate it was 107%; with K-562 leukemia, 104%; with MALME-3M melanoma it was 96%. In addition, the growth in the assay with MDA-MB-231 breast is 108%; in the assay on RXF 393 renal, 107%; in the assay with SF-268 CNS, 99.1%; in the assay on SF-539 CNS, 99.4%; in the assay on UACC-257 melanoma, 96.3%; in the assay with M14 melanoma, 102%.
Regarding `CCCCOP(=O)(OCCCC)C(C(=O)OCC)C(CC(=O)OCC)C(=O)OCC` (stereo not drawn), the growth with NCI-H23 lung was 134%; in the assay on NCI-H226 lung it was 99.1%; in the assay on NCI-H322M lung, 107%; in the assay on HOP-62 NSCLC it was 104%; with NCI-H460 lung, 109%; in the assay on HOP-92 NSCLC, 48.4%. Further, the growth is 103% with A549/ATCC NSCLC; 106% with 786-0 renal; 107% in the assay with COLO 205 colon; 122% with DU-145 prostate; 109% in the assay with K-562 leukemia; 125% in the assay with MALME-3M melanoma. Besides, the growth with MDA-MB-231 breast is 100%; in the assay with RXF 393 renal, 93.4%; in the assay with SF-268 CNS it was 109%; in the assay on SF-295 CNS, 101%; in the assay on SF-539 CNS, 91.4%; with M14 melanoma, 114%.
For the compound `COc1cc(C(=O)c2cc3c(cc2C)OCO3)cc(OC)c1OC`, the growth in the assay with NCI-H23 lung is 28%; with NCI-H226 lung, 45.4%; in the assay with NCI-H322M lung, 36%; with HOP-62 NSCLC, 40.8%; with NCI-H460 lung, 8.71% (active); in the assay with HOP-92 NSCLC, 37.4%. Moreover, the growth is 17.8% with A549/ATCC NSCLC; 51.3% with 786-0 renal; -49.9% (active) in the assay on COLO 205 colon; 21.5% in the assay with DU-145 prostate; 13.7% in the assay on K-562 leukemia; 50.4% in the assay on MALME-3M melanoma. Besides, the growth in the assay with MDA-MB-231 breast is 23.3%; with RXF 393 renal, 42.9%; in the assay on SF-268 CNS it was 43.1%; in the assay with SF-295 CNS, -50.4% (active); with SF-539 CNS it was 6.27% (active); in the assay with M14 melanoma it was 22.5%.
On to `O=C1NC(=O)/C(=C\c2ccco2)S1`, for which the growth with NCI-H23 lung is 101%; with NCI-H226 lung it was 95.8%; in the assay with NCI-H322M lung, 111%; in the assay on HOP-62 NSCLC it was 90.7%; in the assay with NCI-H460 lung, 105%; in the assay on HOP-92 NSCLC it was 87%. Besides, the growth in the assay on A549/ATCC NSCLC is 108%; with 786-0 renal, 99%; with COLO 205 colon, 91.4%; with DU-145 prostate it was 112%; with K-562 leukemia, 111%; in the assay with MALME-3M melanoma, 101%. The growth is 89.5% with MDA-MB-231 breast; 106% in the assay on RXF 393 renal; 99.4% in the assay with SF-268 CNS; 103% with SF-539 CNS; 108% with UACC-257 melanoma; 104% in the assay on M14 melanoma.
Consider `CSc1nc(-c2ccc(O)cc2O)c2c(=O)[nH]c(Nc3ccc(S(=O)(=O)Nc4nc(C)cc(C)n4)cc3)nc2n1`, for which the growth with NCI-H23 lung was 105%; in the assay with NCI-H226 lung, 105%; in the assay with NCI-H322M lung, 108%; with HOP-62 NSCLC it was 89.6%; with NCI-H460 lung it was 111%; in the assay on HOP-92 NSCLC it was 24.6%. Also, the growth was 112% in the assay with A549/ATCC NSCLC; 100% in the assay with 786-0 renal; 112% in the assay on COLO 205 colon; 95.1% with DU-145 prostate; 99.4% in the assay on K-562 leukemia; 79.8% in the assay on MALME-3M melanoma. The growth in the assay with MDA-MB-231 breast is 100%; in the assay on RXF 393 renal, 115%; in the assay with SF-268 CNS it was 101%; in the assay on SF-539 CNS, 108%; in the assay with UACC-257 melanoma it was 124%.
Turning to `O=[N+]([O-])c1ccc(NS(=O)(=O)c2ccc(Cl)c(Cl)c2)cc1`, the growth was 81.5% in the assay on NCI-H23 lung; 82.5% with NCI-H226 lung; 111% with NCI-H322M lung; 82% with HOP-62 NSCLC; 77.7% in the assay with NCI-H460 lung; -1.71% (active) with HOP-92 NSCLC. The growth in the assay on A549/ATCC NSCLC was 75.1%; in the assay on 786-0 renal, 76.5%; in the assay with COLO 205 colon it was 122%; in the assay with DU-145 prostate, 94%; in the assay on K-562 leukemia, 66.3%; in the assay with MALME-3M melanoma, 88%. Moreover, the growth was 76% in the assay on MDA-MB-231 breast; 93.2% in the assay with RXF 393 renal; 97% in the assay with SF-268 CNS; 50.3% in the assay on SF-295 CNS; 82.6% with SF-539 CNS; 79% in the assay with M14 melanoma.
